The first assay addresses TPPP3. The experiment in a line: pooled miR-30 sensor sort-seq; sequence = guide strand. The settings on record: shRNA.
Turning to TTGTAGGCGCTCACGTAGCCAC, the sensor-assay potency score (higher = more potent) is -1.01.
Still for that read-out and setting: next, TTGCAGTCCTTGCACAGCTTGG: -0.971; TTGAACTCCTCATAGTTGATGA: -0.547.

The target of the next assay is TPRX1. The assay is described as above. The settings on record: shRNA.
For the sequence TGAACCACACCTGCAGCTGTTG, the sensor-assay potency score (higher = more potent) is -0.826.
The same measure, in the same setting: next, TAGGGGTAGGAGCAGCTCTGTG: -1.84; TTGCCCATAGAGTCATCCCCTT: -0.764; TAGAGTCATCCCCTTCTTGGTA: -0.907.
Regarding TCGGGCTTGGGATCTGAGCTGG, the sensor-assay potency score (higher = more potent) is -0.605.
On the same count and under the same terms, next, TGAAGTGAGGGAATAACTGGGT: 0.243; TGGTGGAGGCTGCAGATCGTGG: -1.98.
Same read-out and setting: next, TTCTTGGTACTGAGAGGTCATG: -1.73; TTGAACCACACCTGCAGCTGTT: -0.741.
For the sequence TTTCATTCACAGAGCCACCCTC, the sensor-assay potency score (higher = more potent) is -0.302.
TTGGAGCTGGGACTGAGCCTGA had a sensor-assay potency score (higher = more potent) of -0.894.
For the sequence TTCATTCACAGAGCCACCCTCC, the sensor-assay potency score (higher = more potent) is -0.83.

A further assay concerns the target TRAFD1. The description is as above. The settings on record: shRNA.
As for TTTATGTCACTGAGAGACCTGG, the sensor-assay potency score (higher = more potent) is -0.674.
Same read-out and setting: next, TGCAGTTGTCACACAGTCGAGT: -0.879; TTGCACTCTCTTCACCACCCTC: -0.942; TAACTGGTTACTTGCAGCCTGT: -0.902.
Same read-out and setting: next, TTGGTTGGTAGTTCTATTGTGG: -0.193.
The same measure, in the same setting: next, TTATTCTGAATTGAAACCTGGG: 0.55; TTCTTCAAACAGATTATTCTGA: 0.585; TTCCTGCTTAGTATCATCCAGG: -0.814.
Turning to TTCTATTGTGGAAAACATCTGA, the sensor-assay potency score (higher = more potent) came to 0.311.
Turning to TTTGCCTTTGCAGTTCTGCTGC, the sensor-assay potency score (higher = more potent) is 0.136.
Sequence TTGCAGTTGTCACACAGTCGAG showed a sensor-assay potency score (higher = more potent) of -1.47.

The target of the next assay is TRAPPC2L. The assay is described as above. The note with it: shRNA.
Consider TTGCACATCACGTCTGTGTAGG, for which the sensor-assay potency score (higher = more potent) was 0.239.
Same read-out and setting: next, TTGGAGTTGGTGACGTAGCCGT: -0.459.
Same read-out and setting: next, TGTGTAGGAGTTGTGTAGCTTC: 0.492; TTTCGTTGTCTCGAAGGGCTGT: 0.949.
On the same count and under the same terms, next, TATACCTTGTAGTCCTCCGTGG: 0.16; TTCGTTGTCTCGAAGGGCTGTG: 0.76; TACCTTGTAGTCCTCCGTGGGG: -0.92.
In turn, TGTAGCTTCCGGAACATGCTGC had a sensor-assay potency score (higher = more potent) of 0.0954.
Same read-out and setting: next, TAGTTGAGAGAACATGCACAGC: -1.15.
On the same count and under the same terms, next, TTGTGTAGCTTCCGGAACATGC: -0.801.
Sequence TTGAGAGAACATGCACAGCTGC showed a sensor-assay potency score (higher = more potent) of -0.482.
On the same count and under the same terms, next, TTCAGCTCGTTCTCCGTAGGGG: 0.103.

Values taken from the OligoGym collection.
Also: reference of the scale not given here.
